Experimental data reported in the supplement of paper PMC10849652.
The full data set covers some 7,900 targets. This sample favours those with a hit. About 0.6% of all pairs of compound and target were hits.

What was measured:
Experiment in all cases: log2 fold change, soluble protein after heating vs DMSO (PISA); higher = thermal stabilisation; K562 cells, 10 uM, 30 min; active = over 0.2 and 3.5 SD of the protein, either way, in both replicates (recomputed)
bafetinib = compound: Cc1ccc(NC(=O)c2ccc(CN3CC[C@H](N(C)C)C3)c(C(F)(F)F)c2)cc1Nc1nccc(-c2cncnc2)n1 [bafetinib]
Procedure, shortened: (§1)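 K562 cells at 2×10^6 cells/mL were treated with 10 μM compound for 30 min. Aliquots were heated for 3 min across 48°C-58°C, pooled, and extracted in PBS with 0.5% NP-40 at 4°C; soluble protein was the supernatant after 21,000xg for 90 min. Soluble protein was quantified by TMTpro 16plex LC-MS/MS with channel sums equalised, and reported as log2 fold change in thermal stability against DMSO controls, with values from duplicates.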

[1] = compound: Cc1cccc(CC(=O)N2CCc3c2ccc(-c2cn(C)c4ncnc(N)c24)c3F)n1
Procedure, shortened: as §1

nilotinib = compound: Cc1cn(-c2cc(NC(=O)c3ccc(C)c(Nc4nccc(-c5cccnc5)n4)c3)cc(C(F)(F)F)c2)cn1 [nilotinib]
Procedure, shortened: as §1

[2] = compound: Cc1nc(Nc2n[nH]c3c2CN(C(=O)N[C@H](CN(C)C)c2ccccc2)C3(C)C)c2sccc2n1
Procedure, shortened: as §1

dasatinib = compound: Cc1nc(Nc2ncc(C(=O)Nc3c(C)cccc3Cl)s2)cc(N2CCN(CCO)CC2)n1 [dasatinib]
Procedure, shortened: as §1

[3] = compound: Cc1ncc(-c2ccnc(Nc3ccc(S(C)(=O)=O)cc3)n2)n1C(C)C
Procedure, shortened: as §1

[4] = compound: Cn1cc(-c2ccc3c(c2)CCN3C(=O)Cc2cccc(C(F)(F)F)c2)c2c(N)ncnc21
Procedure, shortened: as §1

[5] = compound: Cn1cc(-c2ccc3nnc(C(F)(F)c4ccc5ncccc5c4)n3n2)cn1
Procedure, shortened: as §1

tipifarnib = compound: Cn1cncc1[C@@](N)(c1ccc(Cl)cc1)c1ccc2c(c1)c(-c1cccc(Cl)c1)cc(=O)n2C [tipifarnib]
Procedure, shortened: as §1

mubritinib = compound: FC(F)(F)c1ccc(/C=C/c2nc(COc3ccc(CCCCn4ccnn4)cc3)co2)cc1 [mubritinib]
Procedure, shortened: as §1

Measured: log2 fold change

GABARAPL2 (UniProt P60520)
Sequence of UniProt P60520 (P60520 whole entry, looked up): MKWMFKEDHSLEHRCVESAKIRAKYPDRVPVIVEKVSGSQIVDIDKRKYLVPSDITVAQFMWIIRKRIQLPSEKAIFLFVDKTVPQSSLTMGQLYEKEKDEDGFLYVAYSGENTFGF
inactive: bafetinib -0.168 | [1] 0.096 | nilotinib -0.015 | [2] -0.028 | dasatinib -0.014 | [3] -0.004 | [4] 0.046 | [5] 0.279 | tipifarnib -0.003 | mubritinib 0.03

HSPA8 (UniProt P11142)
Sequence of UniProt P11142 (P11142 whole entry, looked up): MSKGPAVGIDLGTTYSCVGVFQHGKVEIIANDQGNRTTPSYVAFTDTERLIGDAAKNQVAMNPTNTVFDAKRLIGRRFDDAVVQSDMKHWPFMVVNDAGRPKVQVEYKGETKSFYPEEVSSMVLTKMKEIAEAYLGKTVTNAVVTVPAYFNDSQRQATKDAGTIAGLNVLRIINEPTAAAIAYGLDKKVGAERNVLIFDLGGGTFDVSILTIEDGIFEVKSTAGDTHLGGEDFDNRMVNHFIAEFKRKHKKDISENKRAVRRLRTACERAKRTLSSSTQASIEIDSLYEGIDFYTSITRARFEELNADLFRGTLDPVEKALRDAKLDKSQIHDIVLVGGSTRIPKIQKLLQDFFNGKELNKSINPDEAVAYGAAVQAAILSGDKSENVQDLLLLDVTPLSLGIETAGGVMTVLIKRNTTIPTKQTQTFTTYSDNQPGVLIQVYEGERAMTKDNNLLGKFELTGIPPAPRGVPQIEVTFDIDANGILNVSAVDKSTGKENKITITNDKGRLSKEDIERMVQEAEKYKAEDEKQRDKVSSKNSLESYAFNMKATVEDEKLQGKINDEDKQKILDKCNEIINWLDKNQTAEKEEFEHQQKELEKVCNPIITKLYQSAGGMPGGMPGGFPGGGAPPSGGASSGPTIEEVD
inactive: bafetinib 0.008 | [1] -0.008 | nilotinib 0.081 | [2] -0.001 | dasatinib 0.03 | [3] -0.003 | [4] -0.029 | [5] -0.003 | tipifarnib 0.037 | mubritinib -0.002

HIKESHI (UniProt Q53FT3)
inactive: bafetinib -0.003 | [1] 0.02 | nilotinib -0.062 | [2] 0.018 | dasatinib 0.079 | [3] 0.009 | [4] 0.043 | [5] 0.065 | tipifarnib -0.043 | mubritinib 0.025

GLYR1 (UniProt Q49A26)
Sequence of UniProt Q49A26 (Q49A26 whole entry, looked up): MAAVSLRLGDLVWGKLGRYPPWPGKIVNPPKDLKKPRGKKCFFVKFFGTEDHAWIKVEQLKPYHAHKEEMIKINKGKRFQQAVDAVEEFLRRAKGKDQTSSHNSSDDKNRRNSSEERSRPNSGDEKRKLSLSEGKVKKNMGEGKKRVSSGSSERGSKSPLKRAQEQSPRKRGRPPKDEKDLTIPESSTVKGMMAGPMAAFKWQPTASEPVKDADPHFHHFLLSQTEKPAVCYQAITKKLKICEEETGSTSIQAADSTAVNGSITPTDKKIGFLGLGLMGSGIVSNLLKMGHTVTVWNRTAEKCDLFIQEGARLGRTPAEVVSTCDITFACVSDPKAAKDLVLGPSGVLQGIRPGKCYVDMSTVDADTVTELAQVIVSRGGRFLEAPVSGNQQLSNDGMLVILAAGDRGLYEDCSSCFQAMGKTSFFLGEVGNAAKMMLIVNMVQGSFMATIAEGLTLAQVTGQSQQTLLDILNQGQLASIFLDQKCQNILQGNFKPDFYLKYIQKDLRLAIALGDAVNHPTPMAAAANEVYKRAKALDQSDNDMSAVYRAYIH
inactive: bafetinib 0.109 | [1] -0.015 | nilotinib 0.082 | [2] 0.068 | dasatinib 0.067 | [3] -0.004 | [4] -0.004 | [5] -0.01 | tipifarnib 0.054 | mubritinib 0.024

GPD1 (UniProt P21695)
Sequence of UniProt P21695 (P21695 whole entry, looked up): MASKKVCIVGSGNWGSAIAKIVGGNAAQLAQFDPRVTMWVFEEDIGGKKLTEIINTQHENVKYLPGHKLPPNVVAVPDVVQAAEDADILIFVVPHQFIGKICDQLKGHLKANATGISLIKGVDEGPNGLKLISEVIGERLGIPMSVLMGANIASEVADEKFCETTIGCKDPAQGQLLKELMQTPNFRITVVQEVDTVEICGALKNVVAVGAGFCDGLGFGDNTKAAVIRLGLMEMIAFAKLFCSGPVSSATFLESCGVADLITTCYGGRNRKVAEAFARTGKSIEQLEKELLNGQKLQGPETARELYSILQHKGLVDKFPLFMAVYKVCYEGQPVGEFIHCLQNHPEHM
inactive: bafetinib -0.171 | [1] -0.123 | nilotinib -0.104 | [2] 0.054 | dasatinib 0.061 | [3] -0.017 | [4] 0.238 | [5] 0.163 | tipifarnib 0.057 | mubritinib 0.045

GNG5 (UniProt P63218)
Sequence of UniProt P63218 (P63218 whole entry, looked up): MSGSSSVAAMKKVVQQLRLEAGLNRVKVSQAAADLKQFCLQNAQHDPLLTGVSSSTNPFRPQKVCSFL
inactive: bafetinib 0.013 | [1] -0.048 | nilotinib 0.12 | [2] 0.023 | dasatinib 0.06 | [3] -0.051 | [4] 0.027 | [5] 0.169 | tipifarnib 0.027 | mubritinib 0.039

GYS1 (UniProt P13807)
inactive: bafetinib 0.107 | [1] 0.011 | nilotinib 0.237 | [2] -0.18 | dasatinib 0.172 | [3] -0.036 | [4] -0.266 | [5] -0.139 | tipifarnib 0.147 | mubritinib 0.001

FANCI (UniProt Q9NVI1)
Sequence of UniProt Q9NVI1 (Q9NVI1 whole entry, looked up): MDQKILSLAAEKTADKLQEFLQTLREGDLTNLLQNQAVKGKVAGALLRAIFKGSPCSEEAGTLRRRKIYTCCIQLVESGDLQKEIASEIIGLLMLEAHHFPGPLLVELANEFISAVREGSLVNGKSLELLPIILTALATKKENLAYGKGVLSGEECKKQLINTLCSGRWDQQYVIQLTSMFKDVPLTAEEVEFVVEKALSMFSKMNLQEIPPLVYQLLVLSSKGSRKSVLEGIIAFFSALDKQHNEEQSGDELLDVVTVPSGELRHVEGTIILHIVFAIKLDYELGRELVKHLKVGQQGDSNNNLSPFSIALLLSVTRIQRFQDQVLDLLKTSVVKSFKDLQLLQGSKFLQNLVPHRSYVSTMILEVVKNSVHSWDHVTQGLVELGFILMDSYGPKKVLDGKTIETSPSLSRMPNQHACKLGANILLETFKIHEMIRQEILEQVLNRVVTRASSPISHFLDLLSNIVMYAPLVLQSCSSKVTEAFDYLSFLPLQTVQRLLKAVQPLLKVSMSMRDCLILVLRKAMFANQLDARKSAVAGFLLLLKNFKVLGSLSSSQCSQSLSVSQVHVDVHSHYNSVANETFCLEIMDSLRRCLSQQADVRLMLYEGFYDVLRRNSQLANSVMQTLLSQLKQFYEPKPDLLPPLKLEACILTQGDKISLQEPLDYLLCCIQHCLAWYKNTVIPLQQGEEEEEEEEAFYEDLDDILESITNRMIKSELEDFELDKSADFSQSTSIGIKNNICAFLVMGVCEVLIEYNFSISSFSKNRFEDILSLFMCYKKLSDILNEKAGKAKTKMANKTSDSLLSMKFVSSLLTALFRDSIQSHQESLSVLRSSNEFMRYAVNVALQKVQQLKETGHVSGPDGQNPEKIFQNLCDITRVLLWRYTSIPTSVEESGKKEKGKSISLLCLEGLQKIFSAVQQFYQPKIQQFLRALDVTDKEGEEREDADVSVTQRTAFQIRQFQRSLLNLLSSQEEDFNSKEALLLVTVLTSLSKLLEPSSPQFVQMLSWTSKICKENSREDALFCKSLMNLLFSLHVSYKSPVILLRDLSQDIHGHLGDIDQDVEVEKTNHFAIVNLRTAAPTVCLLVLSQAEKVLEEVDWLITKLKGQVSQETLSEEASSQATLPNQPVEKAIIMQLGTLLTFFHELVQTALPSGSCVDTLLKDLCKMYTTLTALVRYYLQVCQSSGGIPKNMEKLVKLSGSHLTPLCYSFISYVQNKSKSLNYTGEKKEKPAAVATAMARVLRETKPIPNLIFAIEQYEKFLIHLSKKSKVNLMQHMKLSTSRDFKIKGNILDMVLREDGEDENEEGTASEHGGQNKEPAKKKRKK
inactive: bafetinib -0.043 | [1] 0.041 | nilotinib -0.13 | [2] 0.113 | dasatinib -0.118 | [3] -0.085 | [4] 0.075 | [5] 0.098 | tipifarnib -0.027 | mubritinib 0.086

HRC (UniProt P23327)
inactive: bafetinib -0.098 | [1] -0.147 | nilotinib 0.01 | [2] -0.017 | dasatinib 0.055 | [3] -0.039 | [4] -0.038 | [5] 0.037 | tipifarnib 0.016 | mubritinib 0.041

HDDC2 (UniProt Q7Z4H3)
Sequence of UniProt Q7Z4H3 (Q7Z4H3 whole entry, looked up): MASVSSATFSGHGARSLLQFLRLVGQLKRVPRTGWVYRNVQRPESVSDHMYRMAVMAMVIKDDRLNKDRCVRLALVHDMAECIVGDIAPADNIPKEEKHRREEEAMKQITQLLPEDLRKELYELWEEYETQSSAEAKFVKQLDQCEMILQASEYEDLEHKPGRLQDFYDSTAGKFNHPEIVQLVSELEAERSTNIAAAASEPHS
inactive: bafetinib -0.015 | [1] 0.039 | nilotinib 0.057 | [2] -0.005 | dasatinib -0.01 | [3] -0.003 | [4] 0.069 | [5] -0.008 | tipifarnib -0.091 | mubritinib 0.043

HIST2H3A (UniProt Q71DI3)
inactive: bafetinib 0.198 | [1] -0.183 | nilotinib -0.054 | [2] -0.068 | dasatinib 0.215 | [3] -0.032 | [4] -0.258 | [5] -0.054 | tipifarnib 0.031 | mubritinib -0.037

GTF2E2 (UniProt P29084)
Sequence of UniProt P29084 (P29084 whole entry, looked up): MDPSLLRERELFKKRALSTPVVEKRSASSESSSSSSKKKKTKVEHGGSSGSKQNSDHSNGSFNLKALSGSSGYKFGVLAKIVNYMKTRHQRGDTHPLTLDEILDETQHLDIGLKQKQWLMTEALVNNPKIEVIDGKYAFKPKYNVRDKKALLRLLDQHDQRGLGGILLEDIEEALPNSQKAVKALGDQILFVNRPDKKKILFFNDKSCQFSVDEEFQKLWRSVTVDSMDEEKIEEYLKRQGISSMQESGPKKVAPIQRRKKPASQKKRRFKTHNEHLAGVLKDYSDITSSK
inactive: bafetinib 0.031 | [1] 0.03 | nilotinib -0.082 | [2] -0.108 | dasatinib -0.241 | [3] 0.005 | [4] -0.016 | [5] 0.044 | tipifarnib 0.051 | mubritinib -0.02

GDPD1 (UniProt Q8N9F7)
Sequence of UniProt Q8N9F7 (Q8N9F7 whole entry, looked up): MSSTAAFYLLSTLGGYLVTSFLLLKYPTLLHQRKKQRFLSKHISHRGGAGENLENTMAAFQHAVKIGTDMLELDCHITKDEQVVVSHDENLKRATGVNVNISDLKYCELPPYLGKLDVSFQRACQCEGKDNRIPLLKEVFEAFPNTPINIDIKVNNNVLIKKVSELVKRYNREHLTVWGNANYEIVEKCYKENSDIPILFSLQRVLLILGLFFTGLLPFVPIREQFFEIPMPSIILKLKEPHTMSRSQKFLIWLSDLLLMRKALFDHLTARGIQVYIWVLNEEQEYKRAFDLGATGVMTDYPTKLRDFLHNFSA
inactive: bafetinib 0.088 | [1] -0.141 | nilotinib 0.1 | [2] 0.104 | dasatinib 0.023 | [3] -0.045 | [4] 0.046 | [5] -0.031 | tipifarnib 0.106 | mubritinib 0.096

HNRNPF (UniProt P52597)
Sequence of UniProt P52597 (P52597 whole entry, looked up): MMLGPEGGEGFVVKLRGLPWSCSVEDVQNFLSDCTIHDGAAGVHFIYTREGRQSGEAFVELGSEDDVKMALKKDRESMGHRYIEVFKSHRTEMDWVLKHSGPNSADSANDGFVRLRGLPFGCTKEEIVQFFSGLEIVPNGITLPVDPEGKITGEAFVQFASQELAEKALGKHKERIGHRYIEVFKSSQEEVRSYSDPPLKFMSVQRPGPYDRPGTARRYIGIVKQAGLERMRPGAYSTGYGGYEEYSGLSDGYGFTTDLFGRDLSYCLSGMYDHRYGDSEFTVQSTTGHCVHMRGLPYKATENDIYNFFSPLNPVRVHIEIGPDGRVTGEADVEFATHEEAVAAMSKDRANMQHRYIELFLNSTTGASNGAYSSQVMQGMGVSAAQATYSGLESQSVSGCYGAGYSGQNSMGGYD
inactive: bafetinib -0.013 | [1] 0.056 | nilotinib -0.106 | [2] -0.178 | dasatinib -0.15 | [3] -0.066 | [4] 0.024 | [5] -0.057 | tipifarnib -0.051 | mubritinib -0.022

GALC (UniProt P54803)
Sequence of UniProt P54803 (P54803 whole entry, looked up): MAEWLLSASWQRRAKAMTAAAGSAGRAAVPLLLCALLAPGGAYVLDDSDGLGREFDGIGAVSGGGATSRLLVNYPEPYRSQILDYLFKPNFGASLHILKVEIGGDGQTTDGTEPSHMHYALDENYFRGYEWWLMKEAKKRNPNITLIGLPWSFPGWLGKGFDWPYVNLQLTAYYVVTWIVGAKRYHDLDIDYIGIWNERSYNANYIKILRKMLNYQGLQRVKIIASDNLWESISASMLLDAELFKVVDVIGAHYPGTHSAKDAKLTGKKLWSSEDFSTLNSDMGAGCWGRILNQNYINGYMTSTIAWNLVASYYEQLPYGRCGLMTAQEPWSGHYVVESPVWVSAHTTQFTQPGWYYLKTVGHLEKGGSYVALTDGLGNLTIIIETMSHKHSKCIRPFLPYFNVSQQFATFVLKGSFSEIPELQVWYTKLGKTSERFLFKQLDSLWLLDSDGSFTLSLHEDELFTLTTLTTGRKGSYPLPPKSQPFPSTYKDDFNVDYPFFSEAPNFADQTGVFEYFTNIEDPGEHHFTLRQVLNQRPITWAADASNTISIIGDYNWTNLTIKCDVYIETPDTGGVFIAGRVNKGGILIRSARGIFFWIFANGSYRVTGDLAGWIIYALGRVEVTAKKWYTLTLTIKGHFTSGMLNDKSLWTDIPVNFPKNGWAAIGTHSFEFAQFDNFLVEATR
active: bafetinib -0.507
inactive: [1] 0.084 | nilotinib 0.008 | [2] 0.045 | dasatinib 0.096 | [3] 0.01 | [4] 0.004 | [5] 0.065 | tipifarnib 0.126 | mubritinib -0.005
